Sampled rows, rich in hits. Any-hit rate of the full collection: about 5.4%.
PfM18AAP inh: PfM18AAP inhibitors, malaria aminopeptidase, primary screen, biochemical, QFRET, recombinant enzyme | AID 1822, 2009 | H-Glu-NHMec fluorogenic cleavage | M18 aspartyl aminopeptidase (Plasmodium falciparum 3D7) | inhibition, % at 7.35 µM | 1.2% of 290,000 active;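 active = inhibition above the campaign mean inhibition over all tested compounds plus 3 SD, cut at about 28% in these data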
Granule exo inh: LAMP-1 surface exposure blockers, TALL-104 cells – cell-based, flow cytometry, MLPCN library, primary screen; inhibition, % at 10 µM; TALL-104 LAMP-1 surface exposure; cells stimulated with thapsigargin and PMA; 0.66% of 360,000 active;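 active = inhibition above about 55%, limit read from the data; inconclusive = no clear call, values can overlap the other calls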
JMJD2C inh: inhibitors of GASC-1 histone demethylase, primary screen, biochemical, fluorescence, DELFIA europium. Lysine-specific demethylase 4C (Homo sapiens), Q9H3R0. GST-JMJD2C(1-420) H3K9me3 demethylation. inhibition, % at 2.35 µM. 0.069% of 330,000 active. AID 2099, 2009;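 active = more than half of a compound's replicate wells show inhibition beyond 50%, single wells judged on their own value; inconclusive = some, but no more than half, of replicates pass 50% inhibition; inactive = no replicate passes 50% inhibition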;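 note: signal counts dimethyl H3K9 product captured on neutravidin plate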
MIN6 prolif: inducers of MIN6 beta-cell proliferation, primary screen, ATP luminescence, uHTS; AID 2380, 2010; 0.29% of 330,000 active; MIN6 cells proliferation, ATPlite luminescence, 48 h; cells starved in 0.2% serum; 100% = growth in 10% serum; proliferation, % at 10 µM;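 active = compounds whose signal lies at least 3.5 SD above the mean of all wells on their plate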
SMARCA2 activ: SMARCA2 (BRM) function activators, primary screen, cell-based, luminescence, high throughput; MG213 cells, MMTV-luciferase reporter, dexamethasone, overnight; activation, % at 9.1 µM; 1% of 370,000 active; AID 652017, 2013; in the data active = activation above about 7.8%
ALR inh: inhibitors of human ALR sulfhydryl oxidase, primary screen, biochemical, H2O2 detection, HRP-luminol luminescence, single point; purified ALR, DTT oxidation; inhibition, % (test concentration not listed); 3.8% of 290,000 active; AID 485317, 2010;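 active = mean replicate inhibition above about 79%, with every replicate also reaching it, limit read from the data; inconclusive = only one of the two criteria met; inactive = mean below limit and not every replicate reaching it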
Target sequence (P55789 whole entry, looked up): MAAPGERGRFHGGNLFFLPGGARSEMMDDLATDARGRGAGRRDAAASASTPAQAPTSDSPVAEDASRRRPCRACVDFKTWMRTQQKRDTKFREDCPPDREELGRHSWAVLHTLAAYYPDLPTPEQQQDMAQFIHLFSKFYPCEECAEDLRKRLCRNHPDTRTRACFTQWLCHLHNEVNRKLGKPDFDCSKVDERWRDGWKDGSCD
Large screens that a line does not name were inactive.

Cc1onc(C(=O)Nc2sc3c(c2C#N)CCCC3)c1[N+](=O)[O-]	ALR inh 90
O=C1N2Cc3ccccc3C2CS(=O)(=O)N1CCc1ccccc1 (configuration not stated)	none (no result: PfM18AAP inh, Granule exo inh, JMJD2C inh, MIN6 prolif, ALR inh)
COc1ccc2c(c1OC)C(=O)N(c1cccc(NC(C)=O)c1)C2	ALR inh 96.8
Cc1cc(C)cc(N(CC(=O)NC2CCC(C)CC2)S(=O)(=O)c2ccc(Br)s2)c1 (configuration not stated)	none (no result: PfM18AAP inh, Granule exo inh, JMJD2C inh, MIN6 prolif, ALR inh)
CC1CCN(C(=S)c2ccc(O)cc2)CC1	ALR inh 96
C/C(=N\Nc1ccc(C(=O)O)cc1)c1ccc(-n2ccnc2)cc1	none
COc1cc(/C(C)=N/NC(=O)CSc2nnc(C)s2)ccc1O	ALR inh 95
CCN(CC)CCN1c2ccccc2Sc2ccccc21	ALR inh 100
CC(=O)c1ccc(OCc2cc(C(=O)NC(C)c3cnn(C)c3)no2)cc1 (configuration not stated)	none
Cc1ccc(NCc2n[nH]c(=S)n2-c2ccccc2)c(C)c1	ALR inh 98
CCOC(=O)[C@@H]1CSCCS(=O)(=O)N1Cc1ccc(C(F)(F)F)cc1	none (no result: PfM18AAP inh, Granule exo inh, JMJD2C inh, MIN6 prolif, ALR inh)
Cc1ccc(NCc2nc3ccccc3n2C)c(C)c1	ALR inh 98
Cc1cc(C)c(O)c(-c2cc(C(=O)NCc3ccccc3)[nH]n2)c1	none
CCc1ccccc1NC(=O)CSc1nnc([C@@H](N)Cc2ccccc2)o1	none (no result: JMJD2C inh)
COC(=O)[C@]12CCCCC=C1N(CCC1=CCCCC1)C(=O)[C@H](CC(=O)N1CCCC1)C2	none (no result: PfM18AAP inh, JMJD2C inh, MIN6 prolif, ALR inh)
CCN(CC)C(=O)CSc1nnc(-c2cccs2)o1	none (no result: PfM18AAP inh, Granule exo inh, JMJD2C inh, MIN6 prolif, ALR inh)
FC(F)(F)c1cccnc1N1CCN(c2ncnc3nc[nH]c23)CC1	none
CCCCNc1cccc2c1S(=O)(=O)N[C@H](CC(C)C)CO2	none (no result: PfM18AAP inh, Granule exo inh, JMJD2C inh, MIN6 prolif, ALR inh)
COc1ccc(/C=N\NC(=O)CCN2CCN(c3ccccc3)CC2)cc1OC	ALR inh 98.0
Cc1ccccc1OCC(=O)N/N=C/c1ccc(Sc2nc3ccccc3s2)o1	none
CC1CCCCC1NC(=O)c1ccc(S(=O)(=O)NNC(=O)c2ccncc2)cc1 (configuration not stated)	ALR inh 99
COc1ccccc1N1CCN(C(=O)CCNS(=O)(=O)c2cc(Br)cnc2N)CC1	ALR inh 98.5
C[C@H](c1ccccc1)N1C[C@@H](COCc2ccccc2)Oc2cccc(F)c2S1(=O)=O	none (no result: PfM18AAP inh, Granule exo inh, JMJD2C inh, MIN6 prolif, ALR inh)
Cc1ccc(OCC(=O)NNC(=S)NC(=O)c2cccs2)c(C)c1	ALR inh 98
COC(=O)C1CN(CCO)CCS(=O)(=O)N1Cc1cn(Cc2ccccc2Br)nn1 (configuration not stated)	none (no result: PfM18AAP inh, Granule exo inh, JMJD2C inh, MIN6 prolif, ALR inh)
COc1ccc(CC(=O)NC(=S)NNC(=O)COc2c(C)cccc2C)cc1	PfM18AAP inh 47
CSC1=N/C(=C\c2ccc(Cl)cc2)C(=O)N1N(C)C	none
CCCS(=O)(=O)N1CCN=C1SCc1cccc2ccccc12	ALR inh 99
Cc1ccc(CN2C(=O)c3ccccc3C2c2nnnn2-c2ccc3c(c2)OCCO3)cc1 (configuration not stated)	none (no result: PfM18AAP inh, JMJD2C inh, MIN6 prolif, ALR inh)
O=c1nc(-c2ccccc2)c(-c2ccccc2)n[nH]1	none (no result: MIN6 prolif)
O=C1CC(c2ccccc2)c2c(O)cc(O)cc2O1 (configuration not stated)	none
COc1cccc(-c2nc(CSCC(=O)N3CCc4ccccc43)c(C)o2)c1	none
CCOC(=O)N1CCN(C(=O)C[C@H]2C[C@@]3(C(=O)OC)C(=C[C@H](C(C)(C)C)O[C@@H]3C)N(Cc3cccc4ccccc34)C2=O)CC1	none (no result: PfM18AAP inh, Granule exo inh, JMJD2C inh, MIN6 prolif, ALR inh)
COc1ccc2[nH]cc(/C=N/NS(=O)(=O)c3ccc(C)cc3)c2c1	none (no result: ALR inh)
C=CCn1c(SCC(=O)c2ccc(O)c(O)c2)nnc1-c1cccc(Cl)c1	ALR inh 98 (no result: PfM18AAP inh)
Cc1sc2ncnc(N/N=C/c3ccccc3O)c2c1C	ALR inh 91 (no result: MIN6 prolif)
O=C(NCCCN1CCOCC1)c1ccccc1N1C(=O)[C@@H]2Cc3c([nH]c4ccccc34)C(c3ccccc3)N2C1=O (some centres not stated)	none (no result: PfM18AAP inh, JMJD2C inh, MIN6 prolif, ALR inh)
CC(=O)Nc1c(-c2ccc(C(F)(F)F)cc2)nc2ncccn12	none (no result: PfM18AAP inh, Granule exo inh, JMJD2C inh, MIN6 prolif, ALR inh)

Source: PubChem BioAssay
